Values without a mark were called inactive. Active and inactive are the calls of the source. Cut-off read from the data, not from the text of the source: active = fold change mostly below about -2 (no sharp cut-off); inactive = mostly above about -1.8.
Experiment: modulation of TERT promoter-driven luciferase – cell-based, luciferase reporter, human, primary screen (AID 1259240)
Conditions: A2780 TERT promoter luciferase reporter, 16 h; at 20 µM, fold versus average of vehicle-only wells

SMILES | fold change | outcome
Cc1cc(NC(=O)CSc2nnc(Cn3c(=O)sc4ccccc43)n2-c2ccccc2)no1 | 1.22 | –
O=c1oc2cc(O)ccc2cc1S(=O)(=O)c1ccc(Cl)cc1 | -2.04 (active) | –
CCOC(=O)C1CCCN(c2c(N3CC(C)CC(C)C3)c(=O)c2=O)C1 (stereo not given) | -1.11 | –
O=C(NC1CCCC1)c1ccc2nc(N3CCOCC3)sc2c1 | -1.15 | –
CCN1CCN(C(=O)CSc2nc(-c3ccco3)cc(C(F)(F)F)n2)CC1 | -1.46 | –
CCOC(=O)CNc1c(N(C)C2CCCCC2)c(=O)c1=O | -1.1 | –
CCCN(CCC)C(=O)C1CCCN(S(=O)(=O)c2ccc3c(c2)oc(=O)n3C)C1 (stereo not given) | 1.49 | –
Cn1c(SCc2nc(-c3ccccc3)no2)nnc1-c1ccco1 | -2.04 (active) | –
COCCNc1cc(C)nc2c(-c3ccc(Cl)cc3)c(C)nn12 | -1.07 | –
COc1cc2c(=O)c(S(=O)(=O)c3ccccc3)cn(Cc3ccccc3Cl)c2cc1OC | -1.09 | –
CCOC(=O)c1c(C)n(C)c2ccc(OCC(O)Cn3nc(C)cc3C)cc12 (stereo not given) | -2.1 (active) | –
CCOC(=O)C1CCN(c2c(N(C)C3CCCCC3)c(=O)c2=O)CC1 | 1.32 | –
CCC(CO)NS(=O)(=O)c1ccc(OC)c(-c2nnc3c4ccccc4c(C)nn23)c1 (stereo not given) | -1.69 | –
O=C(CSc1nc(-c2ccco2)cc(C(F)(F)F)n1)N1CCSCC1 | -1.96 | –
Cc1ccccc1Cn1nc(C)c(NC(=O)c2cc(C3CC3)on2)c1C | -1.04 | –
c1cncc(Cc2nnc(N3CCC4(CC3)OCCO4)c3ccccc23)c1 | -1.13 | –
CCC(C)NC(=O)Cn1ncc2c3ccccc3n(C)c2c1=O (stereo not given) | -1.04 | –
CCOP(=O)(OCC)C(Nc1ccccc1)c1ccco1 (stereo not given) | 1.02 | –
Cc1cccc(-c2c3c(=O)n(C)c(=O)n(C)c3c3c(C)nc4ccccc4n23)c1 | 1.21 | –
Cc1nn2c(=O)/c(=C/c3ccc(Cl)c(Cl)c3)sc2nc1=O | 1.84 | –
Nc1ncnc2c1nc1n2CC(O)CS1 (stereo not given) | -1.44 | –
O=c1/c(=C/c2ccc(F)cc2)sc2nc(-c3ccco3)nn12 | -1.22 | –
c1ccc2nc3c(nc2c1)Nn1cnnc1S3 | -1.42 | –
Fc1ccc(-c2ncc3ccccn23)cc1 | 1.16 | –
COc1cc(-c2nc3cnccn3c2NC2CCCCC2)ccc1O | – | inactive

Reference: PubChem BioAssay AID1259240 (Keith Lab, Institute of Cancer Science, University of …, 2017)
